{"source": "ChEMBL document CHEMBL4513216", "about": "“Probing the Open Global Health Chemical Diversity Library for Multistage-Active Starting Points for Next-Generation Antimalarials” (ACS Infect Dis, 2020)", "note": "Among all 65,000 compounds or so, about 2,100 (3.2%) showed an effect of 50% or more. The median lay at about -52%. The full list was thinned out, with strong results kept by preference.", "data": [{"system": "Plasmodium falciparum", "assay": "Screen against P. falciparum Asexual Blood Stage (ABS), at 5uM", "format": "functional, Dd2", "settings": "tested at 5 uM", "units": {"INHIBITION": "%"}, "values": [{"smiles": "Cc1nn(C)c2c(NC3CCCC3)nc(C3CC3)nc12", "INHIBITION": -18.7}, {"smiles": "O=C(NCc1cc(Br)cs1)Nc1cn[nH]c1", "INHIBITION": -116}, {"smiles": "CN(C)c1nc(N2CCCC2)nc2c1CCN(Cc1nccn1C)CC2", "INHIBITION": 7.51}, {"smiles": "CCCN(C(=O)c1cnccn1)c1nc2c(s1)CCc1c-2cnn1C", "INHIBITION": -28.8}, {"smiles": "CN(C)c1nccc(C2CN(c3ccccc3)CCO2)n1", "note": "(stereo not drawn)", "INHIBITION": -40.1}, {"smiles": "COCCN1C[C@@H]2[C@@H](OC)CCN(Cc3ccc(C)o3)[C@@H]2C1", "INHIBITION": 3.04}, {"smiles": "CC(C(=O)N1CCCN(Cc2ccc(C#N)cc2)CC1)n1ccnc1", "note": "(stereo not drawn)", "INHIBITION": -20.3}, {"smiles": "Cc1ccc(CN2CCC3(CC2)CN(c2ccccc2)C(=O)CO3)o1", "INHIBITION": -69}, {"smiles": "O=C(CO[C@@H]1CC[C@H]2[C@H]1OCCN2Cc1ccccn1)N1CCCC1", "INHIBITION": -59.6}, {"smiles": "CCOc1ccc(Cl)cc1C1CCCCN1", "note": "(stereo not drawn)", "INHIBITION": 68.8}, {"smiles": "Cc1nn(C)c2c(=O)n(C(C)C)c(NCCc3ccccc3)nc12", "INHIBITION": 13.9}, {"smiles": "CCO[C@H]1C[C@@H](O)C12CCN(C1CCN(c3ccccc3C)CC1)CC2", "INHIBITION": 10.7}, {"smiles": "Cc1ccc2c(c1)C(NCc1ncnn1C)CC2", "note": "(stereo not drawn)", "INHIBITION": -64.9}, {"smiles": "O=C1N[C@@H]2CCN(C(=O)C3CCC3)[C@@H]2C(=O)N1c1ccc(F)cc1", "INHIBITION": 32}, {"smiles": "Cc1ccc(CN2CCc3nnc(COCCN(C)C)n3CC2)o1", "INHIBITION": -116}, {"smiles": "CC(C)(NCc1ccc(C#N)cc1)c1ccc2c(c1)OCO2", "INHIBITION": -0.993}, {"smiles": "Cc1cc(C(=O)N2CCc3ncnc(-c4cnn(C)c4)c3CC2)c(C)o1", "INHIBITION": -23.2}, {"smiles": "COCC(=O)NCc1cc(=O)n2c(n1)CN(C)CCC2", "INHIBITION": -101}, {"smiles": "Cn1c(=O)c2sccc2n(CC(=O)Nc2cccc(Cl)c2)c1=O", "INHIBITION": 59.4}, {"smiles": "CC(C)c1nccc(CN2CCC(O)(CN3CCCCC3)C2)n1", "note": "(stereo not drawn)", "INHIBITION": 32.8}, {"smiles": "CS(=O)(=O)NCCN(CCCO)C1CCc2ccccc21", "note": "(stereo not drawn)", "INHIBITION": -55.5}, {"smiles": "Cc1cccc(C)c1OCC(C)Nc1nc(N)nc2c1CCNC2", "note": "(stereo not drawn)", "INHIBITION": 67}, {"smiles": "CCOCCN1CCC(C(=O)c2cc(F)ccc2F)CC1", "INHIBITION": 5.36}, {"smiles": "COc1cccc(CN2CCCCCC2c2sccc2C)c1O", "note": "(stereo not drawn)", "INHIBITION": -7.83}, {"smiles": "COCCN(Cc1cnn(C)c1)C(=O)C1CCCN(C2CCOCC2)C1", "note": "(stereo not drawn)", "INHIBITION": -15.9}, {"smiles": "CN(C)CC(=O)N1CCC2(CC1)CN(c1ncccn1)CCO2", "INHIBITION": 5.56}, {"smiles": "CN(CCNC(=O)Nc1ccn(C)n1)Cc1ccc(F)cc1", "INHIBITION": -27.6}, {"smiles": "Clc1cccc(C(CNc2ncccn2)N2CCOCC2)c1", "note": "(stereo not drawn)", "INHIBITION": -57}, {"smiles": "O=C(O)CN1CCC(F)(F)C2(CCN(c3ccccc3)C2)C1", "note": "(stereo not drawn)", "INHIBITION": 67.6}, {"smiles": "Cc1nc(C)c(C(=O)NCCn2nc3ccccn3c2=O)s1", "INHIBITION": -42}, {"smiles": "Cc1ccc2nc(C3CCCN3Cc3nnc(C)s3)[nH]c2c1", "note": "(stereo not drawn)", "INHIBITION": -102}, {"smiles": "Cc1cnc(CN2CCN(c3nc(C)cs3)C(C)C2)cn1", "note": "(stereo not drawn)", "INHIBITION": -48.9}, {"smiles": "COc1ccc(CNCCc2cc(F)cc3c2OCOC3)c(OC)c1", "INHIBITION": 55.4}, {"smiles": "FC(F)(F)c1cccc(OC2CCN(Cc3ncc[nH]3)CC2)c1", "INHIBITION": -23}, {"smiles": "COCCNc1nc(C2CCCC2)nc2c1CCNCC2", "INHIBITION": 54.1}, {"smiles": "CCC(=O)Nc1ccc2c(c1)C1(CCOCC1)CN2CCOC", "INHIBITION": -59.9}, {"smiles": "CC1CCCN(S(=O)(=O)NCCNC(=O)c2ncccc2O)C1", "note": "(stereo not drawn)", "INHIBITION": -122}, {"smiles": "CS(=O)(=O)CCN1CCN(c2ccc(Cl)cn2)CC1", "INHIBITION": 0.0372}, {"smiles": "Cc1ccc2c(c1)CCC21CCN(C(=O)CN(C)C)CC1", "INHIBITION": 50.7}, {"smiles": "CO[C@H]1CCN(S(=O)(=O)c2cn(C)cn2)[C@H]1Cc1cccnc1", "INHIBITION": -8.09}, {"smiles": "CC(=O)N1CCC2(CCCN(C(=O)CCN3CCCCC3)C2)C1", "note": "(stereo not drawn)", "INHIBITION": -141}, {"smiles": "CN1[C@H](Cn2cncn2)C[C@@H]2CN(Cc3ccsc3)CC[C@@H]21", "INHIBITION": 38.2}, {"smiles": "CC(C)NC(=O)C1CN(C(=O)N(C)C)CC12CCOCC2", "note": "(stereo not drawn)", "INHIBITION": -145}, {"smiles": "COc1ccc(Oc2ccc(C(F)(F)F)cn2)cc1CN1CCCC1", "INHIBITION": 51.7}, {"smiles": "COc1cc2nc(NCc3cc(C)on3)nc(N)c2cc1OC", "INHIBITION": 61.4}, {"smiles": "c1cc(-c2nc3c(c(NCCc4c[nH]cn4)n2)CCNCC3)ccn1", "INHIBITION": -225}, {"smiles": "CN1CCC(N(Cc2ccco2)S(=O)(=O)c2ccc(Cl)cc2)CC1", "INHIBITION": 56.8}, {"smiles": "COCCNc1ccc(-c2noc([C@@H]3CCCN3)n2)cn1", "INHIBITION": 39.8}, {"smiles": "Cc1oc(C)c(C(=O)NCc2ccccn2)c1C", "INHIBITION": -148}, {"smiles": "CN1CC2(CCN(Cc3ccoc3)CC2)COc2ccccc2S1(=O)=O", "INHIBITION": 61.9}, {"smiles": "c1ncc2c(n1)CN(Cc1nc(-c3ccc4c(c3)OCO4)no1)CC2", "INHIBITION": 21}, {"smiles": "Cc1nnc2ccc(N3CCC(C(=O)Nc4nccs4)CC3)nn12", "INHIBITION": -16.3}, {"smiles": "Cc1cc(CN(C)CC2CCCN(CCc3ccc(Cl)cc3)C2)[nH]n1", "note": "(stereo not drawn)", "INHIBITION": -65.3}, {"smiles": "O=C(CCN1CCCCC1c1cc2ccccc2[nH]1)N1CCOCC1", "note": "(stereo not drawn)", "INHIBITION": 39.3}, {"smiles": "N#CC1(NC(=O)Cc2cc(Cl)c3c(c2)OCCO3)CCC1", "INHIBITION": -75}, {"smiles": "CC1CCC(NC(=O)c2nn(C)cc2Br)CC1", "note": "(stereo not drawn)", "INHIBITION": -46.7}, {"smiles": "O=C(NCc1ccco1)[C@H]1CC[C@@H]2[C@@H](CCN2Cc2nccs2)O1", "INHIBITION": -11.2}, {"smiles": "O[C@@H]1CC(CNCC2CC2)(COc2cccnc2)C[C@@H]1O", "note": "(stereo partly drawn)", "INHIBITION": -24.8}, {"smiles": "Cc1ccc(Nc2nccc(C3CCN(C(=O)CN)C3)n2)nc1", "note": "(stereo not drawn)", "INHIBITION": -205}, {"smiles": "CN(C)S(=O)(=O)N1CCCC(c2nccnc2-c2cccc(Cl)c2)C1", "note": "(stereo not drawn)", "INHIBITION": -85.8}, {"smiles": "N#Cc1ccc(CNC2CCN(CCc3ccncc3)CC2)cc1", "INHIBITION": 56.7}, {"smiles": "COCCN1CC[C@@H](OC)[C@@H]1Cc1ccccc1", "INHIBITION": 1.53}, {"smiles": "CC1CN(Cc2ccccc2)CCCN1CCCS(C)(=O)=O", "note": "(stereo not drawn)", "INHIBITION": 53.2}, {"smiles": "Cc1cc(CN2C[C@@H](C)[C@@]3(CCN(C)C3=O)C2)oc1C", "INHIBITION": -1.06}, {"smiles": "Cc1oc(-c2cc(F)cc(F)c2)nc1CN1C[C@@H](C)NC[C@@H]1C", "INHIBITION": 60.1}, {"smiles": "CN(C)C(=O)c1cn2cc(-c3cccc(Cl)c3)n(CC3CC3)c(=O)c2n1", "INHIBITION": -21.6}, {"smiles": "CCc1ccc(CN(C/C=C/c2ccccc2)CCOC)nc1", "INHIBITION": 54.8}, {"smiles": "CC(C)Nc1nc(N2CCCC2)nc2c1CN(C(C)C)CC2", "INHIBITION": 66.8}, {"smiles": "N[C@H]1CN(C(=O)c2ccc(Cl)cc2O)C[C@@H]1C1CC1", "INHIBITION": 33}, {"smiles": "COc1ccc(C2Nc3ccccc3C3=NCCCN32)cc1OC", "note": "(stereo not drawn)", "INHIBITION": -62.4}, {"smiles": "c1cc(-c2ccc3c(c2)CCC32CCN(c3nncs3)CC2)co1", "INHIBITION": 3.66}, {"smiles": "c1cc(-c2cnccn2)cc(-c2ccn(CCCN3CCCCC3)n2)c1", "INHIBITION": 21.9}, {"smiles": "CC(=O)N1CC2C[C@]2(NC(=O)c2ccco2)C1", "note": "(stereo partly drawn)", "INHIBITION": 50.3}, {"smiles": "O=C(N[C@@H]1CNCCC[C@H]1O)c1ccc(OCCN2CCCC2)cc1", "INHIBITION": -65.9}, {"smiles": "O=C1N[C@@H]2CCN(C(=O)C3CCCC3)[C@@H]2C(=O)N1c1ccc(F)cc1", "INHIBITION": 56.1}, {"smiles": "CC(Oc1ccc2c(c1)OCO2)C(=O)N1CCC(N2CCOCC2)CC1", "note": "(stereo not drawn)", "INHIBITION": -162}, {"smiles": "Cc1nnc(C2CCN(C(=O)c3ccc4nccnc4c3)CC2)s1", "INHIBITION": -22.7}, {"smiles": "O=C1CC(c2ccncc2)c2c(sc3c2CCCC3)N1", "note": "(stereo not drawn)", "INHIBITION": 56.8}]}]}
